Here are results for nine molecules from PubChem BioAssay (NCATS).

Records with an inconclusive call do not appear. Active and inactive are the calls of the source. Unless noted, calls follow the shape of the dose curve; as a rule, active = well fitted curve in the direction sought with a large enough effect; inconclusive = small, poorly fitted or top-dose-only effect, or another doubt; inactive = no such curve, though single readings can be large; an effect the other way counts as inactive or inconclusive.

Assay [1] in a line: Cell Viability - NIH 3T3 (AID 541).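 Also: cells exposed to compound for 40 hours; plate controls were DMSO alone for no effect and tamoxifen positive control for full effect; nearly all actives have a fitted effect of over 25% in size.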 Conditions: NIH 3T3 cell viability, qHTS; activity change, negative = cytotoxicity: at 92.2 µM (top of the series). Put shortly:
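qHTS format; 40 hr compound exposure, 37 °C; CellTiter-Glo luminescence (cellular ATP) read-out after 20 min at RT. Decrease in ATP = cytotoxicity; AC50 from standard Hill fit.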
(qHTS replaces the single test concentration by a dilution series.)

In assay [2] the target is Peroxisome proliferator-activated receptor delta (Homo sapiens) (UniProt Q03181). As to the kind of experiment: qHTS assay for small molecule agonists of peroxisome proliferator-activated receptor delta signaling (AID 588534; calls by dose curve;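 also: 0% = DMSO basal wells and 100% = positive control agonist at 10 µM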). Put shortly: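 Titration series tested in agonist mode on beta-lactamase reporter cells; 18 hrs at 37 C after a 5 hr pre-incubation. Readout: CCF4 fluorescence, 2 hrs RT. Hill equation gives EC50 and maximal response.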

A short description of assay [3]: qHTS assay for small molecule antagonists of peroxisome proliferator-activated receptor delta signaling (AID 588535; active = well fitted inhibition curve with a large enough effect in the signal ratio, with a control signal flat, not every such curve was filed as active; the % refers to the signal ratio;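 as to max response: cells co-treated with a PPAR-delta agonist as stimulator during compound exposure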). The conditions noted are these: HEK293T PPARd-UAS-bla, beta-lactamase FRET ratio, 18 h; 460 nm channel. In outline: (§1)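 Beta-lactamase reporter read-out (405 nm excitation, 460/530 nm emission) after CCF4 loading for 2 hrs at RT. HEK293T PPAR-delta-UAS-bla cells, 2% charcoal/dextran FBS, compounds for 18 hrs at 37 C. Hill fit gave IC50 and efficacy.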

Assay [4] has as its target Peroxisome proliferator-activated receptor delta (Homo sapiens) (UniProt Q03181). The assay is described as above. Put shortly:
as §1

Assay [5] addresses Peroxisome proliferator-activated receptor gamma (Homo sapiens) (UniProt P37231). As to the kind of experiment: qHTS assay for small molecule agonists of peroxisome proliferator-activated receptor gamma signaling (AID 588536; active = well fitted curve in the direction sought with a large enough effect in the signal ratio, with a control signal flat, not every such curve was filed as active; the % refers to the signal ratio;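 also: 0% = DMSO basal wells and 100% = rosiglitazone at 2 µM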). Put shortly: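 This is an agonist-mode beta-lactamase reporter assay in HEK293 PPAR-gamma-UAS-bla cells with 1% charcoal/dextran FBS. Compound titrations ran 16 h at 37 C before CCF4 detection. EC50 and efficacy are Hill fits scaled to 2 uM rosiglitazone (100%) and DMSO basal.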

For assay [6] the target is unchanged. As to the kind of experiment: qHTS assay for small molecule antagonists of peroxisome proliferator-activated receptor gamma signaling (AID 588537; active = well fitted inhibition curve with a large enough effect in the signal ratio, with a control signal flat, not every such curve was filed as active; the % refers to the signal ratio;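 also: reporter cells co-stimulated with 50 nM rosiglitazone agonist during compound treatment; % of control where 0% means no effect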). In outline: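 Read-out: CCF4 fluorescence (ex 405, em 460/530 nm) after 2 h at RT. Cells were HEK293 carrying a UAS-bla reporter and treated 16 h at 37 C with compound plus rosiglitazone (50 nM final). Normalized to rosiglitazone and DMSO.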

The target of assay [7] is Vitamin D3 receptor (Homo sapiens) (UniProt P11473). As to the kind of experiment: qHTS assay for small molecule agonists of vitamin D receptor signaling (AID 588543; calls by dose curve;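 also: 0% = DMSO basal and 100% = reference agonist control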). In outline: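 VDR-UAS-bla HEK293T cells, 2000/well, 2% charcoal-stripped FBS; compound titration 16 h at 37 C; CCF4 beta-lactamase ratio read. Normalized to 50 nM 1-alpha,25-dihydroxyvitamin D3 (100%) and DMSO; Hill fit gives EC50, efficacy.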

Assay [8] deals with Thyroid hormone receptor beta (Homo sapiens) (UniProt P10828). As to the kind of experiment: qHTS assay for small molecule agonists of thyroid hormone receptor beta signaling (AID 588545; calls by dose curve;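 also: 0% = DMSO only and 100% = 10 nM T3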). In outline:
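Efficacy and EC50 values derive from Hill fits of qHTS titration data, normalized to 10 nM T3 and DMSO-only wells. HEK 293 reporter cells were stimulated for 18 hrs at 37 C, with beta-lactamase activity measured by CCF4 fluorescence.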

For assay [9] the target is unchanged. As to the kind of experiment: qHTS assay for small molecule antagonists of thyroid hormone receptor beta signaling (AID 588547; active = well fitted inhibition curve with a large enough effect in the signal ratio, with a control signal flat, not every such curve was filed as active; the % refers to the signal ratio;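 also: cells stimulated with 0.4 nM T3 agonist during compound exposure; % is scaled to controls: 0 for no effect and ±100 for the full control effect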). The conditions noted are these: TR-UAS-bla HEK293, beta-lactamase ratio, antagonist mode, 18 h. Put shortly:
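TR-UAS-bla GripTite HEK293 cells in 2% charcoal/dextran FBS medium; compounds 0.59 nM to 92 uM with T3 at 0.4nM final, 18 h at 37 C. Beta-lactamase read by CCF4 fluorescence (460/530 nm); Hill fits gave IC50 and efficacy.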

Assay [10] is described as follows: qHTS assay for small molecule activators of the nuclear factor-kappa B (NF-kB) signaling pathway (AID 651749; active = well fitted activation curve with a large enough effect in the signal ratio; the % refers to the signal ratio; also: % of control where 0% means no effect). The conditions noted are these: NF-kB-bla ME-180 cells, beta-lactamase FRET ratio, 16 h; stronger effect = higher value. Put shortly: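 NF-kB-bla ME-180 cells, 2,000/well; 23 nL compound or DMSO pinned; 16 hr, 37C/5% CO2; beta-lactamase FRET read-out.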
The nature of assay [11]: qHTS assay for small molecule disruptors of the mitochondrial membrane potential - 5 hr assay (AID 651755; calls by dose curve; also: % is scaled to controls: 0 for no effect and ±100 for the full control effect; nearly all actives have a fitted effect of over 40% in size). In outline: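 Read-out: ratiometric Mito-MPS fluorescence, green monomer (ex 490/em 535) vs red mitochondrial aggregate (ex 540/em 590). HepG2 cells treated 5 hr at 37C before 30 min dye loading.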
The nature of assay [12]: qHTS assay for environmental chemicals that activate the Aryl hydrocarbon Receptor (AhR) signaling pathway (AID 651777). Also: % of control where 0% means no effect; nearly all actives have a fitted effect of over 15% in size. The conditions noted are these: 1A2-DRE human hepatoma cells, luciferase, 24 h; activation: stronger effect = higher value. In outline:
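Following a 24 hr incubation with test chemicals at 37 C and 5% CO2, 1A2-DRE human hepatoma cells received One-Glo reagent; after 30 min at room temperature, luciferase output reflected CYP1A2 induction via AhR.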

The target in assay [13] is Nuclear receptor ROR-gamma (Homo sapiens) (UniProt P51449). The experiment in a line: qHTS assay for small molecule antagonists of the retinoid-related orphan receptor gamma (ROR-gamma) signaling pathway (AID 651802).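 Also: CHO cells with doxycycline-induced ROR-gamma expression; luciferase reporter luminescence driven by ROR response element; % is scaled to controls: 0 for no effect and ±100 for the full control effect; nearly all actives have a fitted effect of over 60% in size.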 Put shortly:
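Luciferase read-out: ONE-Glo luminescence after 30 min at room temperature, following 16hr doxycycline induction at 37C, 5% CO2 of CHO cells with TET-inducible ROR and RORE-LUC reporter; decreased luminescence = reduced reporter activity.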

The target in assay [14] is Estrogen receptor (Homo sapiens) (UniProt P03372). The experiment in a line: qHTS assay for small molecule antagonists of estrogen receptor alpha signaling (AID 588513; active = well fitted curve in the direction sought with a large enough effect in the signal ratio, with a control signal flat, not every such curve was filed as active; the % refers to the signal ratio; also: % is scaled to controls: 0 for no effect and ±100 for the full control effect). In outline: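 ER-alpha-UAS-bla GripTite HEK 293 cells in 2% charcoal/dextran-treated FBS medium; compounds titrated (1:2, duplicate), then stimulated with 0.5 nM 17-beta-estradiol for 18 h at 37C. CCF4 beta-lactamase fluorescence; Hill-fit IC50 and efficacy.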

For assay [15], the target named is Glucocorticoid receptor (Homo sapiens) (UniProt P04150). As to the kind of experiment: qHTS assay for small molecule agonists of glucocorticoid receptor signaling (AID 588532; active = well fitted curve in the direction sought with a large enough effect in the signal ratio, with a control signal flat; the % refers to the signal ratio;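 also: 100% = dexamethasone at 0.1 µM and 0% = DMSO only wells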). The conditions noted are these: HeLa MMTV-bla, beta-lactamase ratio, agonist, 18 h; stronger effect = higher value; percent of dexamethasone control, DMSO zero. Put shortly: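 MMTV-bla HeLa beta-lactamase reporter cells in 1% charcoal/dextran FBS medium, compounds up to 92 uM for 18 h at 37 C, CCF4 readout; normalized to 0.1 uM dexamethasone (100%), EC50 and efficacy from Hill fits.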

Assay [16] concerns the target Tumor necrosis factor (Homo sapiens) (UniProt P01375). As to the kind of experiment: qHTS assay to identify small molecules that stimulate Tumor Necrosis Factor-alpha (TNF-alpha) secretion (AID 651757; active = well fitted curve in the direction sought with a large enough effect in the signal ratio; the % refers to the signal ratio; also: 0% is about no effect). Put shortly: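 THP-1 cells, 3000/well; compound 17 hrs, 37 C; add cryptate/XL665 anti-TNF-alpha antibody pair; 3 hr RT; TR-FRET (HTRF) read of secreted TNF-alpha. Quantitative HTS format.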

For assay [17], the target named is Glucocorticoid receptor (Homo sapiens) (UniProt P04150). The experiment in a line: qHTS assay for small molecule antagonists of glucocorticoid receptor signaling (AID 588533; active = well fitted inhibition curve with a large enough effect in the signal ratio, with a control signal flat, not every such curve was filed as active; the % refers to the signal ratio;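 also: cells stimulated with 2 nM dexamethasone as agonist; % is scaled to controls: 0 for no effect and ±100 for the full control effect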). Put shortly:
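Antagonist-mode qHTS: compound titrations added to GRE-bla HeLa cells, then dexamethasone 2 nM final; 18 h, 37 C. CCF4 FRET fluorescence normalized to dexamethasone and DMSO; IC50 from Hill fit.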

A short description of assay [18]: qHTS assay for small molecule agonists of the antioxidant response element (ARE) signaling pathway measured by Nrf2-dependant transcriptional activity (AID 720636; active = well fitted curve in the direction sought with a large enough effect in the repeat runs; an effect the other way counts as inactive or inconclusive;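 also: HepG2 cells with an ARE-driven luciferase reporter; % of control where 0% means no effect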). Put shortly:
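ONE-Glo luminescence, read 30 min after reagent addition at room temperature, reflected ARE reporter activity in HepG2 cells that had been incubated with compound for 16 hr at 37 C in 1% dialyzed FBS.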

Assay [19] has as its target Bile acid receptor (Homo sapiens) (UniProt Q96RI1). As to the kind of experiment: qHTS assay for small molecule agonists of farnesoid X receptor signaling (AID 588527; calls by dose curve;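 also: 0% = vehicle basal and 100% = reference agonist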). Conditions: HEK293T FXR-UAS-bla, beta-lactamase ratio, 16 h; stronger effect = higher value. Put shortly: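 Agonist-mode beta-lactamase reporter in GeneBLAzer FXR-UAS-bla HEK293T cells, titration up to 92 uM, 16 h exposure at 37 C, CCF4 fluorescence. Response scaled to DMSO (0%) and 100 uM chenodeoxycholic acid (100%), then Hill-fitted for EC50 and efficacy.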

The nature of assay [20]: qHTS assay to identify small molecules that stimulate interleukin-8 (IL-8) secretion (AID 651758; active = well fitted activation curve with a large enough effect in the signal ratio; the % refers to the signal ratio; also: 0% is about no effect). Put shortly: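 Compounds are added to THP-1 cells (2000 per well) and left 16 hrs at 37 C. A labeled anti-IL-8 antibody pair is then added, and IL-8 secretion is measured by time-resolved FRET after 1-3 hrs at room temperature.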

Chain of Peroxisome proliferator-activated receptor delta (Homo sapiens) (Q03181 whole entry, looked up): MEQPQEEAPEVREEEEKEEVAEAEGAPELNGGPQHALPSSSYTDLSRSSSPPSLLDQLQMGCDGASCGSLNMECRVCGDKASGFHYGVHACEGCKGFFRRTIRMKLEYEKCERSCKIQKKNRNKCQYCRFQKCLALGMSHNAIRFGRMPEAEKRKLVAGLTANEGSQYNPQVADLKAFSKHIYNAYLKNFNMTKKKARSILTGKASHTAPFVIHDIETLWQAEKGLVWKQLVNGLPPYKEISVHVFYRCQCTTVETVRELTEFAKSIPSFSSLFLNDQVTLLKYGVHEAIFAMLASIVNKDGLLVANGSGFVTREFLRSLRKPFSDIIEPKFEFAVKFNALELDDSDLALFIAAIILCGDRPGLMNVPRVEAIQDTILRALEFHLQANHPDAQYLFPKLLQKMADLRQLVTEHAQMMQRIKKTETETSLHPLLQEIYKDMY
Chain of Nuclear receptor ROR-gamma (Homo sapiens) (P51449 whole entry, looked up): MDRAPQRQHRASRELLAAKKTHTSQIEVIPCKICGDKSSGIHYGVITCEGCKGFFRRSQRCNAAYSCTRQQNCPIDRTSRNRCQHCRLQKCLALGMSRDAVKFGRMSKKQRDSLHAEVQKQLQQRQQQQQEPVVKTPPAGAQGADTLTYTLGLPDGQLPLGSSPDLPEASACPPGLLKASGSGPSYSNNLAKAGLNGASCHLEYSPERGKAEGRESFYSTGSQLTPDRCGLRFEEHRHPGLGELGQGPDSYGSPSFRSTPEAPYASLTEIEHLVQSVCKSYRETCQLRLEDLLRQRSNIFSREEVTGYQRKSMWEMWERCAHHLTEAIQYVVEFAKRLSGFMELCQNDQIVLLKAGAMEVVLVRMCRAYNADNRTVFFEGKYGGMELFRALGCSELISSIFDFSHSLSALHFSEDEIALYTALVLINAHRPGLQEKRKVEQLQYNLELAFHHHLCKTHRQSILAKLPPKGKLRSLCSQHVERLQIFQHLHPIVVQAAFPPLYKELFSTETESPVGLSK
Chain of Tumor necrosis factor (Homo sapiens) (P01375 whole entry, looked up): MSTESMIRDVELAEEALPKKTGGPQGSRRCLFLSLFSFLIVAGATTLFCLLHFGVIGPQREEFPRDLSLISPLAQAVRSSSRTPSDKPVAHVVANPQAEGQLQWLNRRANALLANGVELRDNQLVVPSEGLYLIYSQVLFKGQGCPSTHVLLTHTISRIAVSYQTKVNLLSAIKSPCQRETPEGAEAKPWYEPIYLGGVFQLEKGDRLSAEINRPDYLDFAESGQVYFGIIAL
Chain of Estrogen receptor (Homo sapiens) (P03372 whole entry, looked up): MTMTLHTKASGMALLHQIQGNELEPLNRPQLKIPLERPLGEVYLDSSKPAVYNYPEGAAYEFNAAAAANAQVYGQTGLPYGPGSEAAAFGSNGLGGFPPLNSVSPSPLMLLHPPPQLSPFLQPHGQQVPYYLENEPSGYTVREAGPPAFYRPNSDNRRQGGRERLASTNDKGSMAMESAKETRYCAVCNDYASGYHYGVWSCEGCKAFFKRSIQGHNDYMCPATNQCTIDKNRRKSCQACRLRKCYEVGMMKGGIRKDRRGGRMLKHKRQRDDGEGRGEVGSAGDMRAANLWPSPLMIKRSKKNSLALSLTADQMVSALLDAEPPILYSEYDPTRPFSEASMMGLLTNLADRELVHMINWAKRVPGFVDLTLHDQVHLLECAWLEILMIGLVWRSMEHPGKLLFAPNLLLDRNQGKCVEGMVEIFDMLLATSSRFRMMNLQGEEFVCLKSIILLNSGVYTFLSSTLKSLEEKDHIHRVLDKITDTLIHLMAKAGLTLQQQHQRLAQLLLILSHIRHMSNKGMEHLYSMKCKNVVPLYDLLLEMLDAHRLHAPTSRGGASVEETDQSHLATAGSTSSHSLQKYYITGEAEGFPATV
Chain of Thyroid hormone receptor beta (Homo sapiens) (P10828 whole entry, looked up): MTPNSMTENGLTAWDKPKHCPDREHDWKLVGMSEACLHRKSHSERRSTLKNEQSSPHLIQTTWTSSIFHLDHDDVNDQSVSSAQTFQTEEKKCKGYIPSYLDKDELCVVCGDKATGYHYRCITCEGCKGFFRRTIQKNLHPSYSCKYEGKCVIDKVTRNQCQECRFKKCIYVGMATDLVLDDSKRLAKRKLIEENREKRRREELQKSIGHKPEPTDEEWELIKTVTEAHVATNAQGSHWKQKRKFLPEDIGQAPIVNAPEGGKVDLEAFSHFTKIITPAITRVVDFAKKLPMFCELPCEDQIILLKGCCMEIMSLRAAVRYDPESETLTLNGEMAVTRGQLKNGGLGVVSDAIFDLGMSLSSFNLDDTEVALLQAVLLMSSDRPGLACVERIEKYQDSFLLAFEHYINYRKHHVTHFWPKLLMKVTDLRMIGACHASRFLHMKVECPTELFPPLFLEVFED
Chain of Peroxisome proliferator-activated receptor gamma (Homo sapiens) (P37231 whole entry, looked up): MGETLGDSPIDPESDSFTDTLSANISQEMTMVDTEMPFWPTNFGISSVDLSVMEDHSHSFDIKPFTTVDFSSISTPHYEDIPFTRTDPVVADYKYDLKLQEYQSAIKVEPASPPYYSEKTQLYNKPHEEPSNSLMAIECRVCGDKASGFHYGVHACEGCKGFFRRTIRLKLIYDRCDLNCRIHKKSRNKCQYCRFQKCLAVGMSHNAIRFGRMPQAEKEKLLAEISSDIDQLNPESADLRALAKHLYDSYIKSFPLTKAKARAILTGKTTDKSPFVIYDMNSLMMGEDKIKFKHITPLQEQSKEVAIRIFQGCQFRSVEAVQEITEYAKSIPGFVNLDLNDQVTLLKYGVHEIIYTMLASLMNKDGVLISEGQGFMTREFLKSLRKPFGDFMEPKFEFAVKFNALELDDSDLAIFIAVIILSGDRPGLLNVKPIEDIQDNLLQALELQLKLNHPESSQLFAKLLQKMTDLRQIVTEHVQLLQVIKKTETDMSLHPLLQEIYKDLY
Chain of Vitamin D3 receptor (Homo sapiens) (P11473 whole entry, looked up): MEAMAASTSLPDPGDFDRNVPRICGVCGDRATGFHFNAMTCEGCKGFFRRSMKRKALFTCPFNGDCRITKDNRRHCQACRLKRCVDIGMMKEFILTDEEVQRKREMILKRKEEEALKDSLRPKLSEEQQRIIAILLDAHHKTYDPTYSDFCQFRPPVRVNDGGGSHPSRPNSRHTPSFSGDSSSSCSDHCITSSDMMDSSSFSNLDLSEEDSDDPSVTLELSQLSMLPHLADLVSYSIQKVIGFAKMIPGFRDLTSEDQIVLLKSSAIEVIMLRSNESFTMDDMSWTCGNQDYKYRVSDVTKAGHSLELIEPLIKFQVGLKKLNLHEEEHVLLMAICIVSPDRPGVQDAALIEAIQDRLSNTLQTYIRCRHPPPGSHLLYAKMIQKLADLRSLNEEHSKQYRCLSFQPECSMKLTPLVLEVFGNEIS
Chain of Glucocorticoid receptor (Homo sapiens) (P04150 whole entry, looked up): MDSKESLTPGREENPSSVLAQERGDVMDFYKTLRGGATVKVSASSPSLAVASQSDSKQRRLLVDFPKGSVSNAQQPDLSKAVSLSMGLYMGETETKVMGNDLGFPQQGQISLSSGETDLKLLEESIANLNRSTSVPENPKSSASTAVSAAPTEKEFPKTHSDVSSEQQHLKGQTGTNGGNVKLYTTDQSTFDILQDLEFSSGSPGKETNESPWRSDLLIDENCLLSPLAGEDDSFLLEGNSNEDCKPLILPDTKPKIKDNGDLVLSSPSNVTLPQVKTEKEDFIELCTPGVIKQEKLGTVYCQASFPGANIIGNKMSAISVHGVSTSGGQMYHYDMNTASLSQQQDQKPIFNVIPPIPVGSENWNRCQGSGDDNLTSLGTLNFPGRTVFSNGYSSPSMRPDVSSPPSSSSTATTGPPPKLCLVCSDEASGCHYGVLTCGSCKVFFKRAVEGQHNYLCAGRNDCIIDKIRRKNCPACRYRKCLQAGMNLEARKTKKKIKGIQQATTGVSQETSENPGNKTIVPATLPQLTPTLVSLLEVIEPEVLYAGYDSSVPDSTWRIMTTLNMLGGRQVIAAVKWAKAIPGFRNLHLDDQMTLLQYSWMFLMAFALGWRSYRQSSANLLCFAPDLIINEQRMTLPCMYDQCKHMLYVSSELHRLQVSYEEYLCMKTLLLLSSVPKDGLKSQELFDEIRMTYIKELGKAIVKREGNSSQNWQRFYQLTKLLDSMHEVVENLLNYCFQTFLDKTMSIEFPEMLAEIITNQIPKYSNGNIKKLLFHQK
Chain of Bile acid receptor (Homo sapiens) (Q96RI1 whole entry, looked up): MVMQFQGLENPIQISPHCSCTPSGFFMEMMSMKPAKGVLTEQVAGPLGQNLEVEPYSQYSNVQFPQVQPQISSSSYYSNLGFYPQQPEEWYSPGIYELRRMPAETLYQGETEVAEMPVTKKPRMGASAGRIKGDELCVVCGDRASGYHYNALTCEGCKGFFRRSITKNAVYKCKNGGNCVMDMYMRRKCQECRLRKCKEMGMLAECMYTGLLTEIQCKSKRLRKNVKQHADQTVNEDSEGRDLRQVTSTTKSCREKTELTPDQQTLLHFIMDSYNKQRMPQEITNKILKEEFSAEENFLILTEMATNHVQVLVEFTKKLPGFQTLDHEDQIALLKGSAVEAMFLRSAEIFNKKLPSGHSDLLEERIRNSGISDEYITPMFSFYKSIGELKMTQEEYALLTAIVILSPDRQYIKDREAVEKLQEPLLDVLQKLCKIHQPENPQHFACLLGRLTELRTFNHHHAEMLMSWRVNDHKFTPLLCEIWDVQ

On to `Clc1ccc(C(Cl)(Cl)Cl)c(Cl)c1`, for which the Potency entry in assay [1], in assay [6], in assay [8], in [11] and in [13] was “inactive” in each case. Moreover, the molecule was classed as inactive in assay [2], in assay [4], in assay [5] and in [7]. Further, in assay [3], the max response is 5.85%. Also, the activity change % (negative = inhibition) in assay [9] is 16.5% (inactive). Besides, the activation was -0.477% (inactive) in assay [10] and -1.61% (inactive) in assay [12].

For `CC(Cl)CCl` (configuration not stated), the Potency result in [1], in [14], in [8], in [11] and in [13] was “inactive” each time. The activation in assay [15] is 4.13% (inactive); in assay [12], 0.102% (inactive). For the same molecule, the result in assay [2], in [5], in assay [7] and in assay [16] was inactive. Besides, the activity change % (negative = inhibition) in assay [9] was -3.7% (inactive).

On to `Clc1ccc(C(Cl)(Cl)Cl)cc1Cl`, for which the Potency result in assay [1], in assay [14], in assay [6], in assay [13] and in assay [18] was “inactive” in each case. Moreover, the outcome in [17], in assay [2], in assay [5], in assay [7] and in [16] was inactive. The activation in assay [10] was -1.35% (inactive); in assay [12] it was -0.831% (inactive).

For the molecule `CCCCCC[N+](=O)[O-]`, the Potency entry in assay [1], in [11], in assay [13] and in assay [18] was “inactive” throughout. Further, the activation in [19] was 1.12% (inactive); in assay [10], 1.69% (inactive); in assay [12] it was 0.0869% (inactive). In addition, the result in assay [17], in assay [2], in [7] and in assay [16] was inactive. In assay [9], the activity change % (negative = inhibition) is -9.74% (inactive).

For the molecule `O=[N+]([O-])c1cccc2c([N+](=O)[O-])cccc12`, the Potency entry in assay [1], in assay [8], in [11], in assay [20] and in assay [13] was “inactive” each time. In addition, the activation in [15] is -1.31% (inactive); in [10], 0.0339% (inactive); in [12], 0.19% (inactive). Besides, the molecule was called inactive in assay [17], in [2], in assay [4], in assay [5] and in [16]. Also, the max response in assay [3] was -9.5%. In assay [9], the activity change % (negative = inhibition) was -3.1% (inactive).

As to `S=c1[nH]c2ccccc2[nH]1`, the Potency entry in assay [1], in assay [6], in assay [8], in assay [20] and in assay [18] was “inactive” each time. For the same molecule, the figures for the activation in [15] and in [12] were -3.9% (inactive) and 1.98% (inactive), respectively. For the same molecule, the activity change % (negative = inhibition) in assay [9] was -0.89% (inactive).

With `O=C(Cl)OCc1ccccc1`, the Potency result in assay [1], in assay [14], in assay [20] and in assay [13] was “inactive” throughout. Also, the activation in [15] is -1.41% (inactive); in assay [10] it was -0.156% (inactive); in assay [12] it was 0.249% (inactive). Besides, the molecule was called inactive in assay [17], in assay [5], in assay [7] and in assay [16].

As to `Cc1ccc([N+](=O)[O-])cc1`, the Potency entry in assay [1], in [14], in assay [6], in assay [8], in assay [20] and in [13] was “inactive” in each case. The activation in assay [15] is -2.83% (inactive); in assay [12], -0.408% (inactive). In addition, the molecule was called inactive in [17], in assay [2], in assay [4], in assay [5], in [7] and in [16]. Further, the max response in [3] turned out to be 22.5%.

Turning to `CN=C=O`, the Potency entry in [1], in [8], in assay [11] and in assay [13] was “inactive” each time. In addition, the call in assay [2] and in assay [16] was inactive. Further, in assay [3], the max response stood at 61.5%. Moreover, the activity change % (negative = inhibition) in assay [9] is -7.41% (inactive). For the same molecule, in assay [12], the activation is -0.54% (inactive).
